{
  "source": "PubChem BioAssay (NCATS)",
  "key": {"[1]": {"molecular_target": "Lysosomal acid glucosylceramidase (Homo sapiens) (UniProt P04062)", "sequence (P04062 whole entry, looked up)": "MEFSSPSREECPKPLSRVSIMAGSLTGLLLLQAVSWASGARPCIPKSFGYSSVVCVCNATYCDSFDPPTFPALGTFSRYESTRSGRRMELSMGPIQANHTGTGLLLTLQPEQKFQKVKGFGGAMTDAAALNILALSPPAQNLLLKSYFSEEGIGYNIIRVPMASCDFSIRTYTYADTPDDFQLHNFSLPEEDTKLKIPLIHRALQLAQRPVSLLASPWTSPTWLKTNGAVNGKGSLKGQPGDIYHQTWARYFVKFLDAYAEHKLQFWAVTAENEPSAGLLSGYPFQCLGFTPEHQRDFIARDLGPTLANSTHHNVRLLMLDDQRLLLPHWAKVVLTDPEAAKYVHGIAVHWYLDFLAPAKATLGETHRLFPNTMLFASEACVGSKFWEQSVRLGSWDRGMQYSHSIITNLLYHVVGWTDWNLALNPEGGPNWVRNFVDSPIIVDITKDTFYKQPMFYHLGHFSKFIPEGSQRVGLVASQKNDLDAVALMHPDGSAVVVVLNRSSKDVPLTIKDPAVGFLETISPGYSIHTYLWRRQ", "experiment": "Glucocerebrosidase-p2 (AID 348; in the data active = potency below about 10 µM; also: potency is read from the fitted curve at half-maximal effect)", "conditions": "purified GBA, blue fluorogenic substrate, 40 min", "in_short": "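Normal human glucocerebrosidase (0.2 nM) with blue fluorogenic substrate (80 uM final) in citrate/phosphate pH 5.9 with 10mM sodium taurocholate, 0.01% tween-20; 40 min RT, NaOH/glycine stop; fluorescence Ex 365/Em 440; AC50 from a titration from 0.6 nM upwards.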"}, "[2]": {"experiment": "AP1 Signaling Pathway (AID 357; active = well fitted curve in either direction with a large enough effect, not every such curve was filed as active; also: % is scaled to controls: 0 for no effect and ±100 for the full control effect)", "conditions": "ME-180 AP-1-bla reporter, EGF-induced, beta-lactamase ratio, 5 h; at 7.69 µM (top of the series) unless noted", "in_short": "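Read-out was the 460nm/530nm emission ratio (excitation 405nm) after CCF4 loading for 2.5 hours at room temperature. Cells carried an AP-1-driven beta-lactamase reporter, were stimulated with EC50 EGF plus compound for 5 hours, and AC50 values came from titrations.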"}, "[3]": {"experiment": "NFAT Signaling Pathway (AID 444; active = well fitted curve in either direction with a large enough effect, not every such curve was filed as active; also: % is scaled to controls: 0 for no effect and ±100 for the full control effect)", "conditions": "Jurkat NFAT-bla M1, carbachol, beta-lactamase ratio, 5 h; at 7.69 µM (top of the series) unless noted", "in_short": "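Read-out: CCF4 FRET ratio (460 nm/530 nm) after 1 h RT dye loading, used for %activity and AC50 from titration series. Cells: Jurkat NFAT-β-lactamase/M1 line, treated with compound plus 1 uM carbachol for 5 h, 37 °C.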"}, "[4]": {"experiment": "Stat Signaling Pathway (AID 446; active = well fitted curve in either direction with a large enough effect, not every such curve was filed as active;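 also: ME-180 cervical cancer cells given 40 pM IL-6 alongside compound; % is scaled to controls: 0 for no effect and ±100 for the full control effect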)", "conditions": "ME-180 SIE beta-lactamase reporter, IL-6 stimulated, 5 h; at 7.69 µM (top of the series) unless noted", "in_short": "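Emission at 460 and 530 nm (excitation 405 nm) reports SIE-controlled beta-lactamase in ME-180 cells. Cells received compound with 40 pM IL-6 for 5 hrs at 37 C; data scaled between 300 pM IL-6 and 125 nM JAK-inhibitor controls.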"}, "[5]": {"molecular_target": "Glucocorticoid receptor (Homo sapiens) (UniProt P04150)", "sequence (P04150 whole entry, looked up, the tested form may be a part)": "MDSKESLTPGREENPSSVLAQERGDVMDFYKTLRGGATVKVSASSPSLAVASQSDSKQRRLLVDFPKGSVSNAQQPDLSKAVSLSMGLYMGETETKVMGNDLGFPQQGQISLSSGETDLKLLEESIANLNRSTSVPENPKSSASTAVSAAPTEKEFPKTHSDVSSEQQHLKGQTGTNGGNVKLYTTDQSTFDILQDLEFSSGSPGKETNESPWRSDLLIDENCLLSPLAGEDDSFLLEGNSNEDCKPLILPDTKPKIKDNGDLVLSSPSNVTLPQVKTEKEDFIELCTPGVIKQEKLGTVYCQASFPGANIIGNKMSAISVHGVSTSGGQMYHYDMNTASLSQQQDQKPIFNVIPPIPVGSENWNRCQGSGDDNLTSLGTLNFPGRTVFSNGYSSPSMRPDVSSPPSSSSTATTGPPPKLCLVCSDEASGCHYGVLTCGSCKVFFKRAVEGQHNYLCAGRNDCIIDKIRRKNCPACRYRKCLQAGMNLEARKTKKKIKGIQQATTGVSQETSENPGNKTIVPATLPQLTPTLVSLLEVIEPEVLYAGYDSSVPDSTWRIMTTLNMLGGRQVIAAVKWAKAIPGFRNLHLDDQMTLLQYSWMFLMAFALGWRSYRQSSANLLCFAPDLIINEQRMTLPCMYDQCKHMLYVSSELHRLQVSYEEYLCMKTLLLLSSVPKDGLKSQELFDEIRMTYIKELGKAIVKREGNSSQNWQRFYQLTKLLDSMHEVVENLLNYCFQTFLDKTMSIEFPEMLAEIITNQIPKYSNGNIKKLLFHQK", "experiment": "GR-GFP Redistribution (AID 450;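 active = compounds whose dose series gives a full or clear partial fitted curve of increased nuclear translocation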; also: potency is read from the fitted curve at half-maximal effect)", "conditions": "U2OS GR-GFP nuclear translocation, laser cytometry, 2 h"}, "[6]": {"molecular_target": "Glucocorticoid receptor (Homo sapiens) (UniProt P04150)", "experiment": "GR-EFC Redistribution (AID 451; calls by dose curve; also: potency is read from the fitted curve at half-maximal effect)", "conditions": "CHO-K1 GR-EFC translocation, beta-gal luminescence, 2 h", "in_short": "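Translocation of GR-ED fusion to nuclear EA restores b-gal, read by luminescence after 1 h room-temperature detection. Engineered CHO-K1 biosensor cells, 1,000/well, exposed 2 h at 37 C to titrations up to 46 uM final.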"}, "[7]": {"molecular_target": "Mitogen-activated protein kinase 10 (Mus musculus) (UniProt Q61831)", "experiment": "JNK3 AlphaScreen Assay (AID 530; active = well fitted curve in either direction with a large enough effect, not every such curve was filed as active; also: % is scaled to controls: 0 for no effect and ±100 for the full control effect)", "conditions": "JNK3 lysate, c-Jun phosphorylation; series mostly up to 57.1 µM", "in_short": "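Kinase buffer: 20 mM Tris-HCl pH 7.6, 10 mM MgCl2, 1 mM DTT, 0.1 mM Na3VO4, 0.01% Tween-20; ATP 10 uM. Substrate biotin-GST-cJun(1-79), enzyme from activated HepG2 lysates. Detection by Ser73 phospho-antibody AlphaScreen.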"}, "[8]": {"molecular_target": "3',5'-cyclic-AMP phosphodiesterase 4B (Homo sapiens) (UniProt Q07343)", "sequence (Q07343 whole entry, looked up)": "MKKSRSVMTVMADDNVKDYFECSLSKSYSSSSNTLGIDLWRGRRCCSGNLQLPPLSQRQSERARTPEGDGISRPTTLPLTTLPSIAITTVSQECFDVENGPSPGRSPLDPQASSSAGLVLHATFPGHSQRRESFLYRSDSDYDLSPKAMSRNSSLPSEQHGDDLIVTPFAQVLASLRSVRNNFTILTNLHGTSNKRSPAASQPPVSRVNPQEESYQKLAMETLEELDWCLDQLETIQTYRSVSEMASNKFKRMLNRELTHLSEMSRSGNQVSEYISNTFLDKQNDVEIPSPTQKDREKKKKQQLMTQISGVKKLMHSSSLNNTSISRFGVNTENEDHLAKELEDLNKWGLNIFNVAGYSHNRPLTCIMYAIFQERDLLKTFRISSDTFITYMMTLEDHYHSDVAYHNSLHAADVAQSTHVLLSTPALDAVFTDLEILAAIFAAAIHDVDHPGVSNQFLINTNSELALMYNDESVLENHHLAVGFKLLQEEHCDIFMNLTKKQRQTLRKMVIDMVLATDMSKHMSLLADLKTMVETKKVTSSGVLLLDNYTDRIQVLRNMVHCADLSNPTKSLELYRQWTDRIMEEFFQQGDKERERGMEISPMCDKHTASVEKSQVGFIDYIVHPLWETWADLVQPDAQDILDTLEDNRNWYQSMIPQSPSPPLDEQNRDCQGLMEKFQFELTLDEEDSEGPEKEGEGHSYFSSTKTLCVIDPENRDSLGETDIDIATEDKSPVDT", "experiment": "qHTS Assay for Inhibitors of PDE-IV (AID 607; active = well fitted activation curve with a large enough effect in the main read-out, with a control signal flat, not every such curve was filed as active; also: % of control where 0% means no effect)", "conditions": "HEK293 ACTOne CNG channel cells, membrane potential fluorescence; series mostly up to 22.9 µM", "in_short": "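The readout is membrane depolarisation from a cAMP-sensing CNG channel, detected with a potential dye at ex 535/em 590. Cells were HEK293-derived (endogenous PDE-IV) at 1000 cells/well, titrated up to 22.9 uM final.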"}, "[9]": {"experiment": "Primary qHTS for inhibitors of nuclear receptor binding SET domain protein 2 (NSD2) in an isogenic RCH-ACV NSD2 p.E1099K mutant (9B) (AID 1645876); also: nearly all actives have a fitted effect of over 70% in size", "conditions": "RCH-ACV NSD2 E1099K (9B) viability, CellTiter-Glo, 72 h; series mostly up to 44.9 µM"}, "[10]": {"experiment": "Primary qHTS for inhibitors of nuclear receptor binding SET domain protein 2 (NSD2) in an RCH-ACV wild type WT cells (2C) (AID 1645877); also: nearly all actives have a fitted effect of over 70% in size", "conditions": "RCH-ACV NSD2 WT (2C) viability, CellTiter-Glo, 72 h; series mostly up to 44.9 µM"}, "[11]": {"molecular_target": "Glutathione peroxidase 1 (Homo sapiens) (UniProt P07203)", "sequence (P07203 whole entry, looked up)": "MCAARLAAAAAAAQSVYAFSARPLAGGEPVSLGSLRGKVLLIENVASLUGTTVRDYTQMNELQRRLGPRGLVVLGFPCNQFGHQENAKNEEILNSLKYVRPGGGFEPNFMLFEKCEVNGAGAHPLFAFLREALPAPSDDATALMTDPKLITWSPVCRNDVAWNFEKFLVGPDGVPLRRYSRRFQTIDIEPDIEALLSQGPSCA", "experiment": "Primary qHTS Assay for Inhibitors of Recombinant Selenoprotein Glutathione Peroxidase 1 (GPX1) (AID 1845191); also: nearly all actives have a fitted effect of over 65% in size", "conditions": "recombinant GPX1, GR-coupled NADPH fluorescence, 15 min; series mostly up to 48.8 µM", "in_short": "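NADPH consumption tracked by fluorescence at 340/450 nm between t=0 and t=15 min, room temperature. Final mix: 10 nM GPX1, 100 nM glutathione reductase, 1 mM GSH, 0.5 mM NADPH, 0.5 mM cumene hydroperoxide, 0.01% BSA; 30 min compound–enzyme preincubation.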"}, "[12]": {"molecular_target": "Phospholipid hydroperoxide glutathione peroxidase GPX4 (Homo sapiens) (UniProt P36969)", "sequence (P36969 whole entry, looked up)": "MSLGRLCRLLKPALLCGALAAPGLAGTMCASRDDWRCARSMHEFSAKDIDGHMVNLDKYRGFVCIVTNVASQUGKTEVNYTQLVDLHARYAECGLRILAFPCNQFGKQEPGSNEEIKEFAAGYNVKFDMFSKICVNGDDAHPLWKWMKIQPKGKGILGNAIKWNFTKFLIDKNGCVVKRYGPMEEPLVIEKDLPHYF", "experiment": "Primary qHTS Assay for Inhibitors of Recombinant Selenoprotein Glutathione Peroxidase 4 (GPX4) (AID 1845192); also: nearly all actives have a fitted effect of over 65% in size", "conditions": "recombinant GPX4, GR-coupled NADPH fluorescence, 15 min; series mostly up to 50 µM", "in_short": "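NADPH consumption followed by fluorescence at 340/450 nm, t=0 and after 15 min at room temperature. Reaction started with cumene hydroperoxide (0.5 mM final) after 30 min compound–GPX4 preincubation; final 200 nM GPX4, 100 nM GR, 1 mM GSH, 0.5 mM NADPH.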"}, "[13]": {"experiment": "qHTS drug screen for cell cycle checkpoint inhibitors in PARPi-resistant BRCA-mutant ovarian cancer cell lines. (AID 1963452; calls by dose curve)", "conditions": "PEO1/OlaR viability, CellTiter-Glo luminescence, 96 h, stronger effect = lower value", "in_short": "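PEO1, PEO4 and PEO1/OlaR ovarian cancer cells, 600 per well, exposed 96 h at 37C to a dilution series. Viability read by CellTiter-Glo luminescence, normalized to DMSO and empty wells; activity summarized as Z-AUC.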"}, "[14]": {"molecular_target": "Cytochrome P450 1A2 (Homo sapiens) (UniProt P05177)", "sequence (P05177 whole entry, looked up)": "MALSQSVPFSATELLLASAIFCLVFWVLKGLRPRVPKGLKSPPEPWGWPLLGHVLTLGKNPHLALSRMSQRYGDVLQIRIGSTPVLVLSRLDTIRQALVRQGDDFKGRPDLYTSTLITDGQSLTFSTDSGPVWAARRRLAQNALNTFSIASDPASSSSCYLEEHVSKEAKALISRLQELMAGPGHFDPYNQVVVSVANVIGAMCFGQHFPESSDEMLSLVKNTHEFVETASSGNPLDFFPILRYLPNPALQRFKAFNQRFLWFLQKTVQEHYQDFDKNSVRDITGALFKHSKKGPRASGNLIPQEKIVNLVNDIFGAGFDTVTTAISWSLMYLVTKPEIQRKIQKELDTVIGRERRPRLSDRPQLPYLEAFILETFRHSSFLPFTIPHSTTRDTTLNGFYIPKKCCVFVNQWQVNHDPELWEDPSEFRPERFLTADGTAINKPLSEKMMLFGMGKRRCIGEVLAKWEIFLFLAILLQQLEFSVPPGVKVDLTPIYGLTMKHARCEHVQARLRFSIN", "experiment": "p450-cyp1a2 (AID 410; calls by dose curve; also: potency is read from the fitted curve at half-maximal effect)", "conditions": "recombinant CYP1A2, luciferin-ME demethylation, luminescence; series mostly up to 57 µM", "in_short": "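Read-out is luminescence from luciferin produced by CYP1A2 demethylation of Luciferin-ME (100uM, at Km). Detection reagent stopped the 60 min NADPH-dependent reaction; signals were normalized to 57 uM furafylline.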"}, "[15]": {"molecular_target": "Cytochrome P450 3A4 (Homo sapiens) (UniProt P08684)", "sequence (P08684 whole entry, looked up)": "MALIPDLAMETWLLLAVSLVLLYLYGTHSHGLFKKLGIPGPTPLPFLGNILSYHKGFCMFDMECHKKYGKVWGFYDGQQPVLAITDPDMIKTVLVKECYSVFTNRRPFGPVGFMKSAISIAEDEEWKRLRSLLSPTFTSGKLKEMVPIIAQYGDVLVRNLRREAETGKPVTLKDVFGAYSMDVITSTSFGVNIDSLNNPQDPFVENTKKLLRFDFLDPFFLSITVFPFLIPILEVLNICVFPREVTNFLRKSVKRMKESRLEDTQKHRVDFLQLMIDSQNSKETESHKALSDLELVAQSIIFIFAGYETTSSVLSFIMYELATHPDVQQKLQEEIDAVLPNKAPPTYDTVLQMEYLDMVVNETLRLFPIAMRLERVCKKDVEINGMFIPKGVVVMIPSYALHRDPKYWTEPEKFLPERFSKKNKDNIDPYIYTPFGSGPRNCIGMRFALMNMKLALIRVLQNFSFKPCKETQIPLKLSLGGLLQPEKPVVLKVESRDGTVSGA", "experiment": "qHTS Assay for Inhibitors and Substrates of Cytochrome P450 3A4 (AID 884); also: potency is read from the fitted curve at half-maximal effect; nearly all actives have a fitted effect of over 50% in size", "conditions": "recombinant CYP3A4, Luciferin-PPXE luminescence; series mostly up to 57.1 µM", "in_short": "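Luminescent readout of luciferin produced by CYP3A4 (20 nM) dealkylation of Luciferin-PPXE, 25 uM (its KM). NADPH-driven reaction ran 60 min at RT after 10 min compound preincubation; data scaled to 57 uM ketoconazole as 100% inhibition.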"}, "[16]": {"molecular_target": "Cytochrome P450 3A4 (Homo sapiens) (UniProt P08684)", "experiment": "qHTS Assay for Activators of Cytochrome P450 3A4 (AID 885); also: nearly all actives have a fitted effect of over 65% in size", "conditions": "recombinant CYP3A4, Luciferin-PPXE luminescence, 60 min; series mostly up to 57.1 µM", "in_short": "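Activators are scored by enhanced luminescence from CYP3A4 conversion of luciferin-PPXE (25uM, equal to KM) to luciferin, after 60 min at RT with an NADPH-regenerating system.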"}, "[17]": {"experiment": "qHTS Assay for Lipid Storage Modulators (AID 1519; calls by dose curve)", "conditions": "Drosophila S3 cells, BODIPY lipid droplet/cell ratio, laser cytometry, cells loaded with oleic acid", "in_short": "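Cells seeded at 5,000 per well were treated with compounds over a concentration series and loaded with oleic acid (400 uM, as added). Lipid droplet fluorescence (488 nm excitation, 500-530 nm channel) was read by laser-scanning cytometry and normalized to 20 uM Triacsin C.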"}, "[18]": {"molecular_target": "Ubiquitin carboxyl-terminal hydrolase 1 (Homo sapiens) (UniProt O94782)", "sequence (O94782 whole entry, looked up)": "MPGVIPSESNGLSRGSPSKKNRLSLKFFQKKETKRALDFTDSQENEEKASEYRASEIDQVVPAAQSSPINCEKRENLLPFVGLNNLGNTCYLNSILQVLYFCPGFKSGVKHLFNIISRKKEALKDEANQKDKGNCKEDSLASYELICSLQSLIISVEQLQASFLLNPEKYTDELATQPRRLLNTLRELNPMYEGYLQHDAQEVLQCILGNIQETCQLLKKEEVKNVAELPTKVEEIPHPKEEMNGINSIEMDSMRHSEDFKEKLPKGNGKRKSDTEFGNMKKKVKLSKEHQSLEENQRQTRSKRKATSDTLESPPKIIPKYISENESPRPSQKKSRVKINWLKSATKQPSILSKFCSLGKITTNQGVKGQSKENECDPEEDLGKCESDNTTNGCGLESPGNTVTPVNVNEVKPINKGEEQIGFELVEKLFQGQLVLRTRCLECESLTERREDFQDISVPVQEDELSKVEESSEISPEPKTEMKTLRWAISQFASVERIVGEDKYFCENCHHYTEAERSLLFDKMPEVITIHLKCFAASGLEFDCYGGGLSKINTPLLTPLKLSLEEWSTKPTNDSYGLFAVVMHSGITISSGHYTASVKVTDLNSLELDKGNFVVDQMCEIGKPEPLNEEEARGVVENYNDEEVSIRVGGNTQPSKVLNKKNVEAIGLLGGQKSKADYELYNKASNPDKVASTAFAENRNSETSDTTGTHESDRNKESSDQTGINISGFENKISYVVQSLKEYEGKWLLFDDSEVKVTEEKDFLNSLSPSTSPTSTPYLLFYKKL", "experiment": "Inhibitors of USP1/UAF1: Pilot qHTS (AID 504865);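 also: rhodamine fluorescence freed from ubiquitin-rhodamine substrate followed over time; top concentration of the series differs between compounds; % is scaled to controls: 0 for no effect and ±100 for the full control effect; nearly all actives have a fitted effect of over 35% in size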", "conditions": "purified USP1/UAF1, Ub-rhodamine cleavage fluorescence; series mostly up to 54.9 µM", "in_short": "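Kinetic fluorescence assay: 1nM USP1/UAF1, 15 min compound preincubation, then 150nM Ub-Rho; 480/540 nm.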"}, "[19]": {"conditions": "measured here: PEO1 parental Z-AUC"}},
  "note": "Results filed as inconclusive are left out. Calls of active or inactive are those of the source. Unless noted, calls follow the shape of the dose curve; as a rule, active = well fitted curve in the direction sought with a large enough effect; inconclusive = small, poorly fitted or top-dose-only effect, or another doubt; inactive = no such curve, though single readings can be large; an effect the other way counts as inactive or inconclusive.",
  "data": [
    {"smiles": "COCCn1c(=O)c(CCc2ccccc2)nc2cnc(N3CCNCC3)nc21", "values": [
      {"measurement": "Potency", "setting": "[1]", "result": "> 11.4 µM (inactive)"},
      {"measurement": "activity change, negative = inhibition", "setting": "[2]", "result": "-4.91% (inactive)"},
      {"measurement": "activity change, negative = inhibition", "setting": "[3]", "result": "10.2% (inactive)"},
      {"measurement": "activity, negative = inhibition", "setting": "[4]", "result": "-1.73% (inactive)"},
      {"measurement": "Potency", "setting": "[5]", "result": "> 9.22 µM (inactive)"},
      {"measurement": "Potency", "setting": "[6]", "result": "> 46 µM (inactive)"},
      {"measurement": "outcome", "setting": "[7]", "result": "inactive"},
      {"measurement": "Potency", "setting": "[8]", "result": "inactive"}
    ]},
    {"smiles": "NC(CC1c2ccccc2Oc2ccccc21)(C(=O)O)C1CC1C(=O)O", "note": "(stereo unspecified)", "values": [
      {"measurement": "Potency", "setting": "[9]", "result": "inactive"},
      {"measurement": "Potency", "setting": "[10]", "result": "inactive"},
      {"measurement": "Potency", "setting": "[11]", "result": "inactive"},
      {"measurement": "Potency", "setting": "[12]", "result": "inactive"}
    ]},
    {"smiles": "CC(=O)N[C@H]1CSSC[C@@H](C(N)=O)NC(=O)[C@H](C(C)C)NC(=O)[C@H](C)NC(=O)[C@H](Cc2cnc[nH]2)NC1=O", "values": [
      {"measurement": "Potency", "setting": "[10]", "result": "inactive"},
      {"measurement": "Potency", "setting": "[11]", "result": "inactive"},
      {"measurement": "Potency", "setting": "[12]", "result": "inactive"},
      {"measurement": "Z-AUC", "setting": "[13]", "result": "-0.0315 (inactive)"},
      {"measurement": "Z-AUC", "setting": "[13]; [19]", "result": -0.625},
      {"measurement": "Z-AUC", "setting": "[13]; measured here: PEO4 Z-AUC", "result": -0.422}
    ]},
    {"smiles": "CN1CCN(c2ncnc3ccc(-c4ccccc4Cl)cc23)CC1", "values": [
      {"measurement": "Potency", "setting": "[1]", "result": "> 11.4 µM (inactive)"},
      {"measurement": "Potency", "setting": "[14]", "result": "1.58 µM (active)"},
      {"measurement": "activity change, negative = inhibition", "setting": "[3]", "result": "-23.1% (inactive)"},
      {"measurement": "Potency", "setting": "[6]", "result": "> 46 µM (inactive)"},
      {"measurement": "outcome", "setting": "[7]", "result": "inactive"},
      {"measurement": "Potency", "setting": "[15]", "result": "5.01 µM (active)"},
      {"measurement": "Potency", "setting": "[16]", "result": "inactive"},
      {"measurement": "activity change, negative = inhibition", "setting": "[17]; at 57.5 µM (top of the series)", "result": "-1.72% (inactive)"},
      {"measurement": "max response", "setting": "[17]; measured here: cell count channel max response", "result": 10.9, "unit": "%"},
      {"measurement": "max response", "setting": "[17]; measured here: lipid channel max response", "result": -1.45, "unit": "%"},
      {"measurement": "Potency", "setting": "[18]", "result": "inactive"}
    ]},
    {"smiles": "NCC(=O)Nc1cncc(-c2nn3c(=O)cc(N4CCNCC4)nc3s2)c1", "values": [
      {"measurement": "Potency", "setting": "[9]", "result": "inactive"},
      {"measurement": "Potency", "setting": "[10]", "result": "inactive"},
      {"measurement": "Potency", "setting": "[11]", "result": "inactive"},
      {"measurement": "Potency", "setting": "[12]", "result": "inactive"},
      {"measurement": "Z-AUC", "setting": "[13]", "result": "0.673 (inactive)"},
      {"measurement": "Z-AUC", "setting": "[13]; [19]", "result": 0.487},
      {"measurement": "Z-AUC", "setting": "[13]; measured here: PEO4 Z-AUC", "result": 1.13}
    ]}
  ]
}
